# The panel holds about 79,000 compounds, 15% with a hit somewhere; the sample as a whole holds those more often. Unmarked numbers belong to inactive results. Calls of active or inactive are those of the source. Rule as the data show it: active = growth inhibition above about 70%; inactive = the rest.
# What was measured:
# [1] = NCI Yeast Anticancer Drug Screen. Data for the rad50 strain (AID 155);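 also: 0% = growth of vehicle-only cultures of the same strain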; details: S. cerevisiae rad50 strain growth inhibition, active compounds read high
# Summary of the method: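 Vehicle-treated cultures provide the reference for the growth inhibition reported for compound-exposed, repair-deficient yeast.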
# [2] = NCI Yeast Anticancer Drug Screen. Data for the mec2-1 strain (AID 157); details: S. cerevisiae mec2-1 strain, active compounds read high
# Summary of the method: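 Readout is yeast growth inhibition, normalised to vehicle-treated controls, in the mec2-1 strain exposed to compound.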
# [3] = NCI Yeast Anticancer Drug Screen. Data for the sgs1 mgt1 strain (AID 161);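 also: 0% = growth of cultures given vehicle only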; details: S. cerevisiae sgs1 mgt1 strain, active compounds read high
# Summary of the method: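 Growth of a repair-deficient yeast mutant was monitored after compound treatment and expressed as inhibition relative to vehicle-treated cultures.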
# [4] = NCI Yeast Anticancer Drug Screen. Data for the cln2 rad14 strain (AID 165);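 also: 0% = growth equal to vehicle treated cultures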; details: S. cerevisiae cln2 rad14 strain, active compounds read high
# Summary of the method: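 Relative to vehicle controls, growth inhibition of compound-treated cln2 rad14 yeast was recorded.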
# [5] = NCI Yeast Anticancer Drug Screen. Data for the bub3 strain (AID 167); details: S. cerevisiae bub3 mutant strain, active compounds read high
# Summary of the method: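 Mutant yeast screening strain plus compound; vehicle-treated cultures serve as the 0% inhibition reference.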
# [6] = NCI Yeast Anticancer Drug Screen. Data for the mlh1 rad18 strain (AID 175); details: S. cerevisiae mlh1 rad18 strain growth inhibition, active compounds read high
# Summary of the method: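 Test agents were incubated with a yeast strain of defined genotype (DNA damage repair defect). Inhibition of growth was derived by comparison with vehicle-exposed cultures.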
# [7] = at 5.0 µM (retest, dose inferred, filed as 0.5)
# [8] = at 50.0 µM (retest, dose inferred, filed as 5.0)
SMILES,"growth inhibition [1, 7]","growth inhibition [1, 8]",growth inhibition ([1]; at 50.0 µM),"growth inhibition [2, 7]","growth inhibition [2, 8]",growth inhibition ([2]; at 50.0 µM),"growth inhibition [3, 7]","growth inhibition [3, 8]",growth inhibition ([3]; at 50.0 µM),"growth inhibition [4, 7]","growth inhibition [4, 8]",growth inhibition ([4]; at 50.0 µM),"growth inhibition [5, 7]","growth inhibition [5, 8]",growth inhibition ([5]; at 50.0 µM),"growth inhibition [6, 7]","growth inhibition [6, 8]",growth inhibition ([6]; at 50.0 µM)
Oc1ccc(O)c2c1N=NC21c2ccccc2Oc2ccccc21,5%,86% (active),65.6%,7%,89% (active),54%,6%,91% (active),83% (active),10%,84% (active),86.5% (active),5%,89% (active),86.6% (active),8%,95% (active),90.8% (active)
COc1cc(C2C(C(=O)O)=C(C)Oc3cc4c(cc32)OCO4)cc(OC)c1OC (configuration not stated),91% (active),90% (active),94.2% (active),70% (active),88% (active),92.8% (active),77% (active),93% (active),97% (active),82% (active),91% (active),88.8% (active),86% (active),87% (active),48.5%,68%,85% (active),97.8% (active)
CCOC(=O)/C(=C\c1ccc([N+](=O)[O-])cc1)C(C)=O,46%,99% (active),92.8% (active),39%,99% (active),94.7% (active),25%,98% (active),92.5% (active),17%,98% (active),87.1% (active),40%,99% (active),92.4% (active),30%,99% (active),91.8% (active)
Clc1ccc(C2=NCON=C2c2ccc(Cl)cc2)cc1,17%,97% (active),87.9% (active),7%,99% (active),90.5% (active),10%,99% (active),91% (active),9%,98% (active),89.5% (active),20%,99% (active),90.8% (active),7%,97% (active),-18.7%
Cc1ccc(C(Cl)(c2ccc(C)cc2)c2ccc(C)cc2)cc1,3%,90% (active),67.5%,39%,93% (active),93.1% (active),-3%,93% (active),97.5% (active),-2%,90% (active),94.5% (active),87% (active),92% (active),97.2% (active),11%,91% (active),92.2% (active)
C/C(=N/O)C1CC(CCC2([N+](=O)[O-])CCC(C)(O)C(/C(C)=N/O)C2)([N+](=O)[O-])CCC1(C)O (configuration not stated),0%,-8%,12.7%,3%,-1%,11.3%,-1%,-4%,-7.15%,5%,-12%,15.3%,3%,-2%,90.5% (active),1%,0%,19.9%
CCN(CC)CCOc1ccc(-c2cc(-c3ccccc3)nc(N)n2)cc1,49%,98% (active),76.5% (active),58%,99% (active),79.5% (active),44%,91% (active),85.2% (active),73% (active),93% (active),59.3%,58%,92% (active),81.3% (active),55%,99% (active),77.8% (active)
CCCC(C)NCCCCCNc1cc(OC)cc2cccnc12 (configuration not stated),3%,60%,78.8% (active),2%,22%,48.5%,25%,62%,71.6% (active),14%,40%,42%,19%,61%,82.2% (active),-19%,11%,76.5% (active)
COc1ccc(/C=C2/C(=O)NC3SC=C(c4cccc([N+](=O)[O-])c4)N23)cc1 (configuration not stated),8%,6%,33%,0%,2%,10.9%,-4%,-1%,32.6%,34%,-23%,11.4%,21%,13%,62.9%,5%,23%,29.7%

# Source: PubChem BioAssay (NCI)
